PubChem BioAssay AID1276 (Columbia University Molecular Screening Center, 2008)
The whole screen tested about 190,000 compounds, of which about 2,000 (1.1%) were called active. The sample as a whole holds a higher share of actives than the screen did. Values without a mark were called inactive.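 How the source made its calls: active means activation above a set limit, based on mean plus 3 SD of controls (cut at about 140% in these data); inconclusive means one replicate above the limit, the other below; inactive means the rest.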

experiment: activators of APP 5'UTR luciferase reporter, primary screen, SH-SY5Y cells (AID 1276); details: SH-SY5Y APP 5'UTR luciferase reporter, luminescence; at 2 µM; stronger effect = higher value; zero percent = DMSO vehicle wells

| Compound | activation |
| --- | --- |
| COc1cccc2sc(NNC(=O)c3nc4ccccc4s3)nc12 | 7.9% |
| COc1ccc(/C=N/N=C/c2c[nH]c(=O)c(C#N)c2Nc2ccccc2)cc1 | -8.9% |
| COC(=O)c1nc2ccccc2s1 | -8.64% |
| CC(=O)c1ccc(-c2nnc(CCC(=O)N(C)Cc3cnc4ccccn34)o2)s1 | -5.43% |
| CC[n+]1c(C)n(-c2ccccc2)c2ccc(NC(C)=O)cc21 | 19.1% |
| COc1cccc(N(Cc2nnc3n2CCCCC3)C(=O)Nc2ccccc2F)c1 | 3.63% |
| CCc1ccc(-c2nnn(Cc3nc4ccccc4s3)n2)cc1 | 0.38% |
| COc1ccc(OC)c(C(=O)CSc2nnc(-c3cccs3)o2)c1 | -1.75% |
| COCCNc1nc2nonc2nc1N1CCCC1c1nccs1 (centres undefined) | 2.4% |
| COc1cc(SC)ccc1C(=O)Nc1nc(C)cs1 | 57.9% |
| O=C(c1cccc(S(=O)(=O)N2CCCC2)c1)N(Cc1ccco1)C1CCS(=O)(=O)C1 (centres undefined) | 11.1% |
| c1ccc2sc(NN=C3CCCC3)nc2c1 | 193% (active) |
| O=C(N/N=C/c1cc2c(cc1Br)OCO2)C1COc2ccccc2O1 (centres undefined) | -5.77% |
| CC(NC(=O)COC(=O)c1cc(=O)[nH]c2ccccc12)c1ccccc1 (centres undefined) | -4.94% |
| Cc1ccc(C(=O)OC(C)CN2CCOCC2)cc1 (centres undefined) | -15.7% |
| O=C(c1cc(-c2cccs2)on1)N1CCCCC1 | 138% (active) |
| Cc1cc(Br)ccc1NC(=O)C1CCCO1 (centres undefined) | -29.7% |
| CC(C)CC(=O)NC(=S)NCc1ccccc1 | 9.6% |
| O=C(c1cnn2ccccc12)N1CCc2ccccc21 | 145% (active) |
| O=C(CN1C(=O)c2cccc3cccc1c23)Nc1ccccc1 | -9.88% |
| O=C(Cc1ccc(F)cc1)N/N=C/c1ccc2c(c1)OCO2 | 42.8% |
| Clc1ccc2nc(CSc3ccccc3)cn2c1 | 216% (active) |
| Cc1ccc(NC(=O)COC(=O)CCc2nc3ccccc3n2-c2ccccc2)c(C)c1 | 11.8% |
| Cc1ccc(C(=O)N2CCN(S(=O)(=O)N3CCOCC3)CC2)cc1 | 0.65% |
